# In PubChem BioAssay (Tox21):
# Where “and” joins values, the source holds several entries; their conditions need not be identical. Equal values may be shown once. A number with no mark means an inactive call. Inconclusive results are not listed. A call without a number means that no potency is given here. Calls of active or inactive are those of the source. Unless noted, calls come from the whole dose curve; as a rule, active = well fitted curve in the direction sought with a large enough effect in the repeat runs; inconclusive = weak or mixed curves; inactive = no such curve, though single readings can be large; an effect the other way counts as inactive or inconclusive.
# Experiments:
# [1] = qHTS assay to identify small molecule agonists of the estrogen related receptor signaling pathway with the pleiotropic PPARgamma coactivator (PGC) (AID 1224823); note: potency is the fitted concentration of half-maximal effect
# How it was run: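 Luminescence readout (One-Glo, 30 min RT) from PGC/ERR cell line treated 18 h at 37 C with pin-tool-delivered DMSO compound solutions; cells plated 6 h before dosing. Quantitative HTS format.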
# [2] = qHTS assay to identify small molecule antagonists of the estrogen related receptor (ERR) signaling pathway from Tox21 library - cell viability counter screen (AID 1224834); note: nearly all actives have a fitted effect of over 30% in size
# How it was run: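 Counter screen run in ERR cells (2,000 cells/well): cells pre-incubated 6 h, then treated with compounds for 17.5 h at 37 C. Fluorescence was read 30 min after CellTiter-Fluor addition.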
# [3] = target: Luciferin 4-monooxygenase (Photinus pyralis) (UniProt P08659); test: qHTS assay to identify small molecule inhibitors of firefly luciferase (AID 1224835); note: nearly all actives have a fitted effect of over 25% in size; note: potency is the fitted concentration of half-maximal effect
# How it was run: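 Quantitative HTS format; KM concentrations of both substrates. Purified P. pyralis FLuc activity quantified from luminescence images.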
# [4] = qHTS assay to identify small molecule agonists of the constitutive androstane receptor (CAR) signaling pathway - cell viability counter screen (AID 1224836); note: nearly all actives have a fitted effect of over 45% in size
# How it was run: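 23 h treatment, 37 C, 5% CO2. Cell line: HepG2 stably expressing hCAR with a CYP2B6-2.2kb construct. Co-treatment: PK11195, 0.75 uM final. Read-out: CellTiter-Fluor fluorescence intensity.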
# [5] = qHTS assay to identify small molecule antagonists of the constitutive androstane receptor (CAR) signaling pathway - cell viability counter screen (AID 1224837); note: nearly all actives have a fitted effect of over 45% in size
# How it was run: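 CITCO at 50 nM final was added alongside compounds (15 concentrations) to double-stable hCAR/CYP2B6-2.2kb HepG2 cells. Following 23 hr at 37 C, cell viability was quantified by CellTiter-Fluor fluorescence intensity.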
# [6] = target: Nuclear receptor subfamily 1 group I member 3 (Homo sapiens) (UniProt Q14994); test: qHTS assay to identify small molecule antagonists of the constitutive androstane receptor (CAR) signaling pathway (AID 1224838); note: nearly all actives have a fitted effect of over 40% in size
# How it was run: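 Inhibition of CITCO-driven (50 nM final) CYP2B6 reporter expression is measured in HepG2 cells stably carrying hCAR. Fifteen compound concentrations are applied for 24 h at 37 C, followed by luciferase luminescence.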
# [7] = qHTS assay to identify small molecule antagonists of the estrogen related receptor signaling pathway with the pleiotropic PPARgamma coactivator (PGC) from Tox21 10K library - cell viability counter screen (AID 1224840; active = well fitted cell-killing curve with a large enough effect in the repeat runs, not every such curve was filed as active; note: nearly all actives have a fitted effect of over 40% in size)
# How it was run: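 Readout: fluorescence intensity from CellTiter-Fluor after 30 min at 37 C/5% CO2. Preceded by 17.5 h treatment of PGC/ERR cells with DMSO-dissolved compounds, added 6 h post-seeding.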
# [8] = qHTS assay to identify small molecule antagonists of the estrogen related receptor signaling pathway with the pleiotropic PPARgamma coactivator (PGC) from Tox21 10K library (AID 1224841; call rule not given here; note: actives are mostly falling curves and most rising ones were filed inactive; nearly all actives have a fitted effect of over 50% in size)
# How it was run: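 One-Glo luminescence, measured after half an hour at room temperature, quantified reporter output of PGC/ERR cells. These had been plated at 2,000 per well, incubated 6 h, dosed with compounds in DMSO, then kept 18 h at 37 C.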
# [9] = target: Thyrotropin receptor (Homo sapiens) (UniProt P16473); test: qHTS assay to identify small molecule agonists of the thyroid stimulating hormone receptor (TSHR) signaling pathway (AID 1224843; calls by dose curve; note: nearly all actives have a fitted effect of over 45% in size)
# How it was run: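 Using 15 concentrations per compound in triplicate, cAMP production was monitored in TSHR-HEK293 cells after 30 min compound incubation at RT; HTRF reagents followed, with fluorescence intensity recorded after 1 h.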
# [10] = qHTS assay to identify small molecule agonists of H2AX (AID 1224845; active = well fitted activation curve with a large enough effect in the signal ratio in the repeat runs, not every such curve was filed as active; the % refers to the signal ratio)
# How it was run: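 Wild-type CHO-K1 cells plated overnight, then exposed 3 hr at 37C to compounds at 15 concentrations (0.76% DMSO). Lysed, then HTRF anti-pH2AX(S139)-cryptate/anti-H2AX-d2 detection after 24 hr at room temperature; emissions 665 and 620 nm.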
# [11] = qHTS RealTime-Glo MT Cell Viability Assay in HepG2 cells - 24 hour (AID 1224867); note: nearly all actives have a fitted effect of over 50% in size
# How it was run: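 Cell number in HepG2 cultures estimated from NanoLuc luminescence generated by metabolic reduction of a prosubstrate by living cells. The homogeneous, nonlytic format allowed repeated reads at 0, 8, 16, 24, 32 and 40 h of compound exposure.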
# [12] = qHTS RealTime-Glo MT Cell Viability Assay in HEK293 cells - 32 hour (AID 1224868); note: top concentration of the series differs between compounds; nearly all actives have a fitted effect of over 50% in size
# How it was run: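 Homogeneous bioluminescent viability format in HEK293 cells (600 cells/well). Following 5 h at 37 C/5% CO2, 23 nL compound was pintooled; the signal was measured repeatedly during 40 h incubation.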
# [13] = A CellTox Green Cytotoxicity Assay to monitor cytotoxicity in HEK293 cells - 0 hour (AID 1224869); note: nearly all actives have a fitted effect of over 50% in size
# How it was run: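 Real-time, in one plate: 600 HEK293 cells/well with dead-cell DNA dye, pinned compound after 5 h, 37 C incubation over 40 h; viable cells give no appreciable fluorescence.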
# [14] = target: Nuclear receptor subfamily 1 group I member 3 (Homo sapiens) (UniProt Q14994); test: qHTS assay to identify small molecule agonists of the constitutive androstane receptor (CAR) signaling pathway (AID 1224839); note: nearly all actives have a fitted effect of over 15% in size; note: potency is the fitted concentration of half-maximal effect
# How it was run: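 Compounds tested at 15 concentrations on HepG2 cells stably harbouring hCAR and CYP2B6-2.2kb reporter constructs, co-treated with PK11195 (0.75 uM final), 24 h at 37 C; luminescent reporter signal quantified.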
# [15] = qHTS assay to identify small molecule agonists of the estrogen related receptor signaling pathway with the pleiotropic PPARgamma coactivator (PGC) from Tox21 10K library (AID 1224842); note: nearly all actives have a fitted effect of over 15% in size; note: potency is the fitted concentration of half-maximal effect
# How it was run: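 PGC/ERR reporter cells (NTP line) were seeded 2,000 per well, rested 6 h at 37 C/5% CO2, then pin-dosed with compounds in DMSO for 18 h at 37 C; luciferase read by One-Glo luminescence after 30 min at room temperature.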
# [16] = qHTS assay to identify small molecule agonists of the hypoxia (HIF-1) signaling pathway (AID 1224846; active = well fitted activation curve with a large enough effect in the signal ratio in the repeat runs, not every such curve was filed as active; the % refers to the signal ratio)
# How it was run: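 ME-180 HRE-bla reporter cells; compounds in DMSO, 17 h at 37C; read-out beta-lactamase via CCF4-AM FRET.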
# [17] = qHTS assay to identify small molecule agonists of H2AX - cell viability counter screen (AID 1224847; calls by dose curve; note: top concentration of the series differs between compounds; nearly all actives have a fitted effect of over 30% in size)
# How it was run: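 Compounds tested at 15 concentrations were incubated 3 hr at 37C with wild-type CHO-K1 cells; cellular ATP-based luminescence (CellTiter-Glo) indicated viability.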
# [18] = qHTS assay to identify small molecule agonists of the hypoxia (HIF-1) signaling pathway - cell viability counter screen (AID 1224844; calls by dose curve; note: nearly all actives have a fitted effect of over 50% in size)
# How it was run: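 In this counter screen, HRE-bla ME-180 cell viability after 17 hrs of compound exposure at 37C was read by CellTiter-Glo luminescence, multiplexed with the beta-lactamase reporter measurement.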
# [19] = qHTS assay to identify small molecule agonists of the estrogen related receptor (ERR) signaling pathway from Tox21 library (AID 1224849; calls by dose curve; note: nearly all actives have a fitted effect of over 15% in size); conditions: ERR reporter cell line, ONE-Glo luciferase, 18 h; at 92.4 µM (top of the series)
# How it was run: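 Luciferase activity in ERR pathway reporter cells served as the agonist readout; exposure lasted 18 h at 37 C, with ONE-Glo detection after 30 min at room temperature.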
# Sequence of Luciferin 4-monooxygenase (Photinus pyralis) (P08659 whole entry, looked up): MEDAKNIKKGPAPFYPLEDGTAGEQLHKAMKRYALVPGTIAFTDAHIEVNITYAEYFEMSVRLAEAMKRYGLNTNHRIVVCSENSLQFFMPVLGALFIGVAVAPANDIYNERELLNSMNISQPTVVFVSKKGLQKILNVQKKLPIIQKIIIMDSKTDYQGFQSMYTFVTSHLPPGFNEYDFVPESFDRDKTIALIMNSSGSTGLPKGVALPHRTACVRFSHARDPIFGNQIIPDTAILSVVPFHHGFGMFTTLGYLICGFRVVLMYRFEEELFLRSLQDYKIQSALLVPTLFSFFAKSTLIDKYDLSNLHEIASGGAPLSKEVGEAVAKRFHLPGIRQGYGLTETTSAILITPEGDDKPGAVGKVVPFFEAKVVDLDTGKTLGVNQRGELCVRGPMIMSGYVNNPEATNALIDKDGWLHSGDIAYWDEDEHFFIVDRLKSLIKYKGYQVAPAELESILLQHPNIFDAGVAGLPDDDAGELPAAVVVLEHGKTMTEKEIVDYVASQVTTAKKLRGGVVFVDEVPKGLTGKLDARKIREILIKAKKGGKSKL
# Sequence of Thyrotropin receptor (Homo sapiens) (P16473 whole entry, looked up): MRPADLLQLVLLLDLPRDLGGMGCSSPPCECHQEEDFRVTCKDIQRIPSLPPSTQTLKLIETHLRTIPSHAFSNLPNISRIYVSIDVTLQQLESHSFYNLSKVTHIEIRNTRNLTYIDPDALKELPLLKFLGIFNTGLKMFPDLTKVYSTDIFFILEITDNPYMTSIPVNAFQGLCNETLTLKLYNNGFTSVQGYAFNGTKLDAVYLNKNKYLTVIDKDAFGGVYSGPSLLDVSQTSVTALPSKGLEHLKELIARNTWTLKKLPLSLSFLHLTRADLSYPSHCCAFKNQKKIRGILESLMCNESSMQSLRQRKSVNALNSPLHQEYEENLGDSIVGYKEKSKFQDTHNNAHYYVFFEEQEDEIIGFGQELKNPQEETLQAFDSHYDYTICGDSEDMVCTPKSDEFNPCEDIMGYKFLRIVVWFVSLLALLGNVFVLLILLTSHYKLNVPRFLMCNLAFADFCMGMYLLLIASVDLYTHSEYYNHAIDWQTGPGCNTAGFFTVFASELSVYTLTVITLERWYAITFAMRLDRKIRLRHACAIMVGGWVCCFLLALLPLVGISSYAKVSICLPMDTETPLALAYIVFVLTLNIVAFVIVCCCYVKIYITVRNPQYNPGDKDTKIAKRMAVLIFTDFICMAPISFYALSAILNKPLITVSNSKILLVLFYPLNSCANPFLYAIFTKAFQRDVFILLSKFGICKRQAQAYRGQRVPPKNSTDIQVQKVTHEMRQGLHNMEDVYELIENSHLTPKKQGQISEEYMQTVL
# Sequence of Nuclear receptor subfamily 1 group I member 3 (Homo sapiens) (Q14994 whole entry, looked up): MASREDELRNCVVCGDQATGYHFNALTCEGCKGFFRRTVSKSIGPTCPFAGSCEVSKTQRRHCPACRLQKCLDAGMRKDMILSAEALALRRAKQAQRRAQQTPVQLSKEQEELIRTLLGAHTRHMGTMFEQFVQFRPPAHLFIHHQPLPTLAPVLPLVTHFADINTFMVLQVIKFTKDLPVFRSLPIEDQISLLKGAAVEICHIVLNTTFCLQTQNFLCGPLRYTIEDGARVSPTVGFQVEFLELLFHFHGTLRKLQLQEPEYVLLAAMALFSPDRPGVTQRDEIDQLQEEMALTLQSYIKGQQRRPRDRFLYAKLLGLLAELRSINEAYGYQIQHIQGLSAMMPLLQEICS
SMILES,Potency [1],Potency [2],Potency [3],Potency [4],Potency [5],Potency [6],Potency [7],Potency [8],Potency [9],Potency [10],Potency [11],Potency [12],Potency [13],Potency [14],Potency [15],outcome [16],Potency [17],Potency [18],"activity change, positive = activation [19]"
O=C(O)c1cc(-c2ccccc2)nc2ccccc12,inactive,inactive,12.8 µM (active) and 13.8 µM (active),inactive,inactive,inactive,inactive,inactive,inactive,inactive,inactive,inactive,inactive,,,,,,
O=C1CCCCC1,,inactive,inactive,inactive,inactive,inactive,inactive,inactive,,inactive,,inactive,inactive,inactive,inactive,inactive,inactive,,
Cc1ccc(C)c(C)c1,,inactive,inactive,inactive,inactive,inactive,inactive,,inactive,inactive,inactive,inactive,inactive,inactive,,inactive,,inactive,
CCCCOCCOCCOC(=O)CCCCC(=O)OCCOCCOCCCC,,inactive,inactive,inactive,inactive,inactive,inactive,,,inactive,inactive,inactive,,inactive,,inactive,inactive,inactive,
C=C(C#N)C(=O)OCC,,inactive,inactive,inactive,inactive,inactive,inactive,inactive,inactive,inactive,inactive,inactive,inactive,inactive,inactive,inactive,inactive,,7.93% and 0.135%
O=c1c(-c2ccc(O)cc2)coc2cc(O)ccc12,20.3 µM (active),inactive,,inactive,,inactive,inactive,inactive,inactive,inactive,inactive,,inactive,15.2 µM (active) and 10.9 µM (active),24.1 µM (active) and 27.3 µM (active),,inactive,inactive,150% (active) and 64.9% (active)
Cc1ccc(C(=O)O)o1,,inactive,inactive,inactive,inactive,inactive,inactive,,inactive,inactive,,inactive,inactive,inactive,,inactive,,inactive,
CCc1ccc(O)cc1,,inactive,inactive,inactive,inactive,inactive,inactive,inactive,inactive,inactive,inactive,inactive,,inactive,inactive,inactive,inactive,inactive,0.519% and 6.7%
